Results on 98 compounds are retold here after PubChem BioAssay AID1285 (Columbia University Molecular Screening Center, 2008).

Out of some 190,000 compounds screened, about 1,600 (0.84%) were called active. The list comes from a sample in which actives are over-represented; it also holds similar structures and randomly drawn compounds. Unmarked numbers belong to inactive results.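 The calls were made as follows: active = inhibition above a set limit, derived from the sample mean plus 3 SD (cut at about 45% in these data); inconclusive = one replicate passes the limit while the other fails; inactive = the rest.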

This assay in a line: APP 5'UTR translational reporter suppression – APP 5'UTR luciferase, SH-SY5Y cells, primary screen (AID 1285). The following applies: SH-SY5Y APP 5'UTR-luciferase reporter, luminescence; at 2 µM; stronger effect = higher value.
Regarding `COc1ccc(NC(=S)NCCNC(C)=O)cc1`, the inhibition was -0.5%. Take `Cc1[nH]c2ccccc2c1/C=N\NC(=O)Cn1nnc(-c2ccccc2)n1`: the inhibition is -1.1%. As for `Cc1cc2c(c(=O)n1Cc1ccco1)C(c1ccccc1)C(C#N)=C(N)O2` (stereo not drawn), the figure is -7.5%; as for `COc1ccccc1C1C2=C(COC2=O)Nc2cc3c(cc21)OCO3` (stereo not drawn), 94.5% (active); as for `O=C(Nc1ccnc(-c2ccncc2)n1)c1cccs1`, 5.8%. As for `Cc1ccc(Oc2ccc(N)cc2)cc1`, the figure is 3.7%. Turning to `O=C(CC(NC(=O)c1ccccc1)c1ccccc1)Nc1ccc(F)c(F)c1` (stereo not drawn), the inhibition is 24.2%. The same measure for `CCCN=C1NC(=O)C(CC(=O)NCCc2ccc(OC)c(OC)c2)S1` (stereo not drawn): 74.7% (active).

As for `CC(C)N1CCC(=NNc2ccc([N+](=O)[O-])cc2S(=O)(=O)N2CCOCC2)CC1`, the inhibition is 16.2%. As for `COc1ccc(C(=O)Nc2ccc(F)cc2F)cc1`, the figure is -131%; as for `CSc1nc(-c2ccccc2)nc(C(Cl)Cl)n1`, 48.7% (active); as for `O=C(Nc1ccon1)c1sc2ccccc2c1Cl`, -68.6%. `CCOc1ccc(Br)cc1S(=O)(=O)Nc1cccc(S(=O)(=O)N(CC)CC)c1`: the inhibition was -7%. As for `O=C(c1snnc1-c1ccccc1)N1CCOCC1`, the figure is -16.4%; as for `COc1cc(Cl)c(C)cc1NC(=O)COC(=O)c1cc(SC)ccc1Cl`, 6.6%.

Regarding `O=[N+]([O-])c1cccc(/C([O-])=C(/C(=S)Nc2ccccc2F)[n+]2ccccc2)c1`, the inhibition is -11.7%. As for `Cc1ccc(-c2nn(-c3ccccc3)cc2/C=N/NC(=O)c2ccc3c(c2)OCO3)cc1`, the inhibition is 4.8%.

`O=C(N/N=C/c1coc2ccccc2c1=O)c1cc2ccccc2o1`: the inhibition was 0.7%. Turning to `C=CS(=O)c1sc(Cl)c(N2CCOCC2)c1[N+](=O)[O-]` (stereo not drawn), the inhibition was 83.2% (active). Consider `O=S(=O)(NCCc1ccncc1)c1ccccc1`, for which the inhibition is 16.4%. Consider `CC(=O)Nc1ccc(S(=O)(=O)N2CCN(C3CCCCCCC3)CC2)cc1`, for which the inhibition was -4.6%. The same measure for `COC(=O)Nc1nc2ccc(Sc3ccccc3)cc2[nH]1`: 91.5% (active); for `COc1cccc(-c2nn(-c3ccccc3)cc2/C=C(\C#N)C(=O)NCCCn2ccnc2)c1`: 14.7%.

Consider `COc1ccc(NC(=O)/C(Cl)=C(/Cl)S(=O)Cc2ccc(C)cc2)cn1` (stereo not drawn), for which the inhibition was 91.7% (active). Turning to `O=C(COc1cc(Cl)c(Cl)cc1Cl)NCCc1ccccn1`, the inhibition was 1.4%. The same measure for `COc1ccc(CS(=O)/C(Cl)=C(/Cl)C(=O)Nc2ccc(OC)nc2)cc1` (stereo not drawn): 94% (active); for `CCCn1c(N)c(C(=O)CSc2nc3ccccc3c(=O)n2-c2ccc(OC)cc2)c(=O)[nH]c1=O`: -3.9%; for `Cc1cc(C)n(-c2cc(Oc3ccccc3)ncn2)n1`: -14.1%. For the compound `COCCOC(=O)C1=C(C)NC(=O)CC1c1cc2c(cc1Br)OCO2` (stereo not drawn), the inhibition was 3.7%. As for `Cc1ccc(S(=O)(=O)C2C(=O)NC3(C)CC2c2ccccc2O3)cc1` (stereo not drawn), the figure is -1.5%. For the compound `CCOc1cc(NC(=O)CCl)c(OCC)cc1NC(C)=O`, the inhibition is 5.3%. As for `COc1ccc(CCNC(=O)CN(c2ccccc2)S(C)(=O)=O)cc1OC`, the figure is -22.4%; as for `CCOc1cccc(-n2nnnc2-c2ccc(OC)cc2)c1`, 65.8% (active); as for `COc1cc2c(cc1OC)CN(C(=O)c1ccc(S(=O)(=O)N3CCCCCC3)cc1)CC2`, -6.7%. The same measure for `CSc1ccc(C(=O)C2CCCN(C(=O)c3ccc(C)nc3)C2)cc1` (stereo not drawn): -16.6%. As for `Cc1nc([N+](=O)[O-])c(NCCCO)n1Cc1ccccc1`, the figure is 6.3%; as for `CCCc1nc(SCC(=O)Nc2ccc(S(=O)(=O)N(C)C)cc2)c2ccccc2n1`, -11.7%. On to `O=Cc1cn(Cc2ccccc2)nc1-c1cccnc1`, for which the inhibition is -9.8%. With `CCCOc1ccccc1C1CC(=O)Nc2cc3c(cc21)OCO3` (stereo not drawn), the inhibition was 92.3% (active). The same measure for `CCOC(=O)CSc1ncc(-c2cccc(Cl)c2)cn1`: -2.7%; for `COc1cc2c(cc1/C=C1/NC(=O)N(c3ccccc3)C1=O)OCO2`: -15.4%. The same measure for `Cc1ccc(OCC(=O)N/N=C\c2ccco2)c(C)c1`: -0.4%; for `COc1ccc(Br)cc1/C=N/NC(=O)c1cccc(S(=O)(=O)N2CCOCC2)c1`: -16.1%; for `Cc1ccc(CCC(=O)Nc2ncc(Cc3cc(Cl)ccc3Cl)s2)o1`: 94.1% (active).

Consider `COc1cccc(/C(C)=N/Nc2ncc(Cl)cc2Cl)c1`, for which the inhibition was -24.9%. As for `CCOC(=O)c1c(C)[nH]c(C2=NNC(=NC(C)COC)SC2)c1C` (stereo not drawn), the figure is -102%; as for `Cc1ccc(NC(=O)OCc2cncs2)cc1`, -41.4%. For `O=C(CN1CCN(S(=O)(=O)c2ccc(F)cc2)CC1)Nc1ccccc1F`, the inhibition is -2%.

`CC(=O)Nc1ccc(OCC(=O)NCc2ccc(C)cc2)cc1`: the inhibition was -8.4%. As to `Cc1ccccc1CCN(CC(=O)NC1CCCCC1)C(=O)c1csnn1`, the inhibition was 11.3%. For the compound `COc1ccc(NC(=O)c2nc(-n3nc(C)cc3C)ccc2Cl)cc1Cl`, the inhibition is 21.2%. As for `CC(=O)Nc1ccc(S(=O)(=O)N2CCN(C(=O)c3ccccc3F)CC2)cc1`, the figure is 94.3% (active). Regarding `O=C1c2cccc3c([N+](=O)[O-])ccc(c23)C(=O)N1CC1CCCO1` (stereo not drawn), the inhibition is 53% (active). The same measure for `COCCN(C(=S)Nc1ccccc1OC)C1CCN(C(C)C)CC1`: -3.7%; for `CCCOC(=O)c1[nH]c2c(c1C)C(=O)CC(c1cc(OC)c(OC)c(OC)c1)C2` (stereo not drawn): -2.1%; for `CCOc1ccccc1C(=O)NCc1ccco1`: -2.6%.

With `CCOc1cnc(-c2c(-c3ccccc3Cl)noc2C)o1`, the inhibition is 16.9%.

`COc1cccc(/C=N/Nc2cc(C)nc(-c3ccccc3O)n2)c1O`: the inhibition was 67.5% (active). As for `O=C(Cc1cccs1)N/N=C/c1ccc(OCc2ccccc2)cc1`, the figure is 5.4%. The same measure for `COc1ccccc1OCCC(=O)OCC(=O)NC(=O)NC(C)(C)C`: -5.5%. The same measure for `Cc1cc(N2CCN(C)CC2)nc2ccc(NC(=S)N3CCOCC3)cc12`: -5.6%; for `Cc1ccc(NC(=O)c2ccn(C(=O)Nc3ccccc3)n2)c(C)c1`: -34.7%. In the case of `Cc1nnc(-c2ccc(Oc3ccc(C)c(C)c3)c([N+](=O)[O-])c2)o1`, the inhibition is 11.5%. In the case of `CC1=NCCN1S(=O)(=O)c1cccc([N+](=O)[O-])c1`, the inhibition is 11.4%. The same measure for `O=C(NCc1ccccc1)C1=C[C@@H](c2ccc(C(F)(F)F)cc2)C[C@@H](OCc2ccc(CO)cc2)O1`: -9.6%; for `O=C(COc1ccc(Cl)cc1[N+](=O)[O-])N1CCCCC1`: -4%; for `CN(Cc1ccc2nsnc2c1)Cc1nc(Cc2cccc(F)c2)no1`: -3.3%. As for `CCOc1ccc(CCNC(=O)C2=C(C)C(=O)OC23CCC(C)CC3)cc1OCC` (stereo not drawn), the figure is -9.6%; as for `Cc1cc(N2CCOCC2)nc2ccc(NC(=S)N3CCN(Cc4ccccc4)CC3)cc12`, -3.7%. For the compound `COc1ccc(OCC(=O)NNC(=O)c2cccc(C)c2)cc1`, the inhibition was -16.1%. With `CN1CCC(=NNC(=O)c2ccc(N(Cc3ccc(Cl)cc3)S(C)(=O)=O)cc2)CC1`, the inhibition is -0.2%. As to `O=C(Cn1ncc(N2CCCC2)c(Br)c1=O)c1ccc(Cl)cc1`, the inhibition was -71.1%. Regarding `COc1cccc(CC(=O)N2CCCC(CCC(=O)N3CCN(c4ccccn4)CC3)C2)c1` (stereo not drawn), the inhibition is -8.5%.

With `CCN(CC)S(=O)(=O)c1ccc(N2CCCC2)c(NS(=O)(=O)c2cccs2)c1`, the inhibition is 7.7%. With `O=C(/C=C/c1ccc(N2CCOCC2)cc1)c1ccccc1`, the inhibition was -140%. As for `O=C(COc1ccccc1F)NC1CC1`, the inhibition is -9.1%. The same measure for `CC(=O)Nc1nc(N(C)C)nc(N(C)C)n1`: 4.4%; for `CCC(C)(C)c1ccc(Oc2ccc(NC(=O)COC(=O)C3=COCCO3)cc2)cc1`: 45.6% (active); for `CCOc1cc(N2CCOCC2)c(OCC)cc1NC(=O)C1=NN(c2cccc(C)c2)C(=O)CC1`: -5.2%. The same measure for `Cc1ccccc1NC(=S)Nc1cccc([N+](=O)[O-])c1`: 10.9%. As for `Cc1ccc(/C=N\n2c(-c3ccccc3)n[nH]c2=S)s1`, the inhibition is -4%. The same measure for `CC(C)(O)C#Cc1ncc(C(F)(F)F)cc1Cl`: -2.7%; for `COc1cc2nc(CN(C)Cc3ccc(F)cc3)[nH]c(=O)c2cc1OC`: -10.3%. As for `Cc1ccc(C(C)C)cc1OCCN1CCCC1`, the inhibition was -3.6%. The same measure for `CCCC(=O)Nc1nc2ccc(NC(=O)c3c(F)c(F)c(OC)c(F)c3F)cc2s1`: 88.8% (active); for `N=c1c2c(-c3ccccc3)c(-c3ccccc3)n(Cc3ccccc3)c2ncn1CCCO`: 77.3% (active); for `CC(Oc1ccccc1)C(=O)NN1Cc2ccccc2C1=N` (stereo not drawn): -15%.

Consider `COCCNC(=O)c1ccc(-n2c(SCc3cccnc3)nc3ccccc3c2=O)cc1`, for which the inhibition was -4.3%. As for `COc1ccc(C2CC(=O)Nc3cc(C)c(C)cc32)c(OC)c1OC` (stereo not drawn), the figure is -0.3%; as for `Cc1cc(/C=N/NC(N)=O)c(C)n1C1CCCCC1`, -4.6%.

Consider `CC(=O)Nc1ccc(S(=O)(=O)N2CCSCC2)cc1`, for which the inhibition is 11.7%.

As for `Cc1ccc(S(=O)(=O)N(CC(=O)NN=C2CCN(C)CC2)c2ccc(F)cc2)cc1`, the inhibition was -21%.

In the case of `Cc1ccc(-c2noc(CCC(N)=O)n2)cc1`, the inhibition was 5.2%. The same measure for `Cc1ccc(/C=N/NC(=O)C2=NNC(c3ccccc3)(c3ccccc3)C2)c(O)c1`: 73% (active); for `OCCC1CN(Cc2ccc3nsnc3c2)CCN1C1CCCCC1` (stereo not drawn): 0.3%.

For the compound `CN(C)c1ccc(Nc2c3c4c(cccc4n(C)c2=O)C(=O)c2ccccc2-3)cc1`, the inhibition is 55.2% (active). The same measure for `CCOC(=O)c1[nH]c2c(c1C)C(=O)CC(c1ccc(N(C)C)cc1)C2` (stereo not drawn): -13.3%; for `N=c1c2c(-c3ccccc3)c(-c3ccccc3)oc2ncn1Cc1ccco1`: -10.8%.

The term inhibition denotes the relative decrease from the control value, in per cent.
